Source: PubChem BioAssay (EPA / NIEHS)
Results filed as inconclusive are left out. Active and inactive are the calls of the source. How the source made its calls, unless noted: active means hit-call score of the fitted dose curve at least 0.9, where 1 is the maximum; inactive means score below 0.9.

Tests used:
[1] = read-out: Macrophage colony-stimulating factor (MCSF), CSF1 (gene 1435); assay: BSK_LPS_MCSF: BioMAP Diversity Plus: LPS Assay for Macrophage colony-stimulating factor (MCSF) Biomarker Activity (AID 2283083); details: primary human HUVEC with PBMC; actives raise or lower the signal
Method in brief: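 HUVEC–PBMC co-culture, M-CSF measured by ELISA 24 h after chemical dosing. Fitted in both directions relative to DMSO as negative control; overt cytotoxicity assessed by SRB total-protein staining in parallel cultures.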

[2] = read-out: Tissue Factor, F3 (gene 2152); assay: BSK_LPS_TissueFactor: BioMAP Diversity Plus: LPS Assay for Tissue Factor Biomarker Activity (AID 2283084); details: primary human HUVEC with PBMC; actives raise or lower the signal
Method in brief: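 Human umbilical vein endothelial cells co-cultured with PBMC were dosed with compound. Cell-surface CD142 was measured by ELISA 24 h later. Activity was fitted bidirectionally against DMSO, with SRB total-protein staining in parallel cultures for cytotoxicity.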

[3] = read-out: Tumor necrosis factor (Homo sapiens) (UniProt P01375); assay: BSK_LPS_TNFa: BioMAP Diversity Plus: LPS Assay for Tumour Necrosis Factor alpha (TNFa) Biomarker Activity (AID 2283085); details: primary human HUVEC with PBMC; actives raise or lower the signal
Method in brief: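 Human umbilical vein endothelial cells co-cultured with PBMC were exposed to test chemical and TNFa measured by ELISA 24 h after dosing. Bidirectional curve fitting was done relative to DMSO as negative control and baseline.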

CD38, CD38 (gene 952) = assay: BSK_SAg_CD38: BioMAP Diversity Plus: SAg Assay for CD38 Biomarker Activity (AID 2283087); details: primary human HUVEC with PBMC; actives raise or lower the signal
Method in brief: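 Fluorescence ELISA of cell-surface CD38 served as the read-out, with either increase or decrease fitted against DMSO controls. Cells were a human umbilical vein endothelium plus PBMC co-culture under SEB/TSST-1 stimulation, measured 24 h after dosing.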

CD40, CD40 (gene 958) = assay: BSK_SAg_CD40: BioMAP Diversity Plus: SAg Assay for CD40 Biomarker Activity (AID 2283088); details: primary human HUVEC with PBMC; actives raise or lower the signal
Method in brief: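 HUVEC plus PBMC co-culture, superantigen-activated, with CD40 read by ELISA 24 h after dosing. Curves fitted in both directions against DMSO. Overt cytotoxicity checked by parallel SRB total-protein staining.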

CD69, CD69 (gene 969) = assay: BSK_SAg_CD69: BioMAP Diversity Plus: SAg Assay for CD69 Biomarker Activity (AID 2283089); details: primary human HUVEC with PBMC; actives raise or lower the signal;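 on AC50: cell surface CD69 protein quantified by ELISA with fluorescence detection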
Method in brief: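 Primary human vascular co-culture (umbilical vein endothelium with peripheral blood mononuclear cells) exposed to test chemical for 24 h. CD69 levels quantified by fluorescence ELISA; DMSO served as negative control for bidirectional fitting.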

[4] = read-out: Monocyte Chemoattractant Protein-1 (MCP1), CCL2 (gene 6347); assay: BSK_SAg_MCP1: BioMAP Diversity Plus: SAg Assay for Monocyte Chemoattractant Protein-1 (MCP1) Biomarker Activity (AID 2283090); details: primary human HUVEC with PBMC; actives raise or lower the signal
Method in brief: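 MCP-1 levels in the endothelial–PBMC SAg co-culture were quantified by ELISA at 24 h post-dosing; both increases and decreases versus DMSO scored. Cytotoxicity monitored by SRB total protein in parallel cultures.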

[5] = read-out: E-selectin (Homo sapiens) (UniProt P16581); assay: BSK_SAg_Eselectin: BioMAP Diversity Plus: SAg Assay for Eselectin Biomarker Activity (AID 2283091); details: primary human HUVEC with PBMC; actives raise or lower the signal
Method in brief: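 Human umbilical vein endothelial cells co-cultured with peripheral blood mononuclear cells, SAg system. E-selectin is measured by ELISA 24 h after dosing and fitted bidirectionally against DMSO. Cytotoxicity is checked by SRB staining of parallel cultures.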

[6] = read-out: Monokine induced gamma interferon (MIG), CXCL9 (gene 4283); assay: BSK_SAg_MIG: BioMAP Diversity Plus: SAg Assay for Monokine induced gamma interferon (MIG) Biomarker Activity (AID 2283092); details: primary human HUVEC with PBMC; actives raise or lower the signal
Method in brief: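 Endothelial cells and PBMC were co-cultured, exposed to test chemicals, and sampled 24 h later. MIG was measured by ELISA, and responses were fitted in both directions relative to DMSO.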

[7] = BSK_SAg_PBMCCytotoxicity: PBMC Cytotoxicity Assessment in the BioMAP Diversity Plus: SAg Assay (AID 2283093); details: primary human HUVEC with PBMC;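 further: PBMC viability measured as Alamar Blue reduction fluorescence at 546/580 nm; fitted both ways against DMSO so a hit may be loss or gain of signal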;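 on AC50: PBMC superantigen activated with SEB plus TSST-1 one hour after compound addition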
Method in brief: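 HUVEC/PBMC co-culture; PBMC exposed to chemical 1 h before SEB and TSST-1 activation (20 ng/mL each), incubated 90 h, then Alamar Blue 6 h, fluorescence 546/580 nm. Bidirectional fit versus DMSO baseline.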

[8] = read-out: Interleukin-8 (IL8), CXCL8 (gene 3576); assay: BSK_SAg_IL8: BioMAP Diversity Plus: SAg Assay for Interleukin-8 (IL8) Biomarker Activity (AID 2283094); details: primary human HUVEC with PBMC; actives raise or lower the signal
Method in brief: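 Human umbilical vein endothelial cells co-cultured with peripheral blood mononuclear cells; IL-8 measured by ELISA 24 h after chemical dosing. Bidirectional concentration-response fitting used DMSO as negative control and activity baseline.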

[9] = BSK_SAg_Proliferation: Cell Proliferation Assessment in the BioMAP Diversity Plus: SAg Assay (AID 2283095); details: primary human HUVEC with PBMC;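 further: relative cell number as total protein by SRB absorbance in sub-confluent culture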
Method in brief: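 Human umbilical vein endothelial cells co-cultured with peripheral blood mononuclear cells; total protein measured by sulforhodamine B staining (0.1% SRB after 10% TCA fixation), absorbance at 560 nm, at 96 h. Bidirectional fit against DMSO baseline.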

[10] = BSK_SAg_SRB: Viability Assessment in the BioMAP Diversity Plus: SAg Assay (AID 2283096); details: primary human HUVEC with PBMC;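 further: cells read one day after compound addition; hits may be either gain or loss of signal compared with DMSO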
Method in brief: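 Human umbilical vein endothelial cells co-cultured with PBMC, read 24 h after compound dosing. Total protein measured by sulforhodamine B staining (0.1% SRB after 10% TCA fixation, absorbance 560 nm); bidirectional fit versus DMSO baseline.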

[11] = target: Cytochrome P450 3A4 (Homo sapiens) (UniProt P08684); assay: NVS_ADME_hCYP3A4: NovaScreen (NVS) CYP450-related Enzyme Activity (ADME) Assay for human CYP3A4 (AID 2283110; active means hit-call score of the fitted dose curve at least 0.9, where 1 is the maximum)
Method in brief: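 Cell-free recombinant enzyme expressed in insect cells; fluorescent substrate turnover read after 0.33 h, acetonitrile as negative control. Primary screen in duplicate at 10 uM, actives then tested in concentration series.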

[12] = target: Cytochrome P450 2C19 (Homo sapiens) (UniProt P33261); assay: NVS_ADME_hCYP2C19: NovaScreen (NVS) CYP450-related Enzyme Activity (ADME) Assay for human CYP2C19 (AID 2283113; active means hit-call score of the fitted dose curve at least 0.9, where 1 is the maximum;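 further: potency for inhibition seen as loss of fluorescent signal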)
Method in brief: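 Cell-free recombinant human CYP2C19 from insect cells, fluorescent substrate; activity read by fluorescence intensity 1 h after dosing. Primary screen in duplicate at 10 uM; actives retested in concentration series. Signal loss versus acetonitrile negative control.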

[13] = target: human CYP19A1, CYP19A1 (gene 1588) (UniProt P11511); assay: NVS_ADME_hCYP19A1: NovaScreen (NVS) CYP450-related Enzyme Activity (ADME) Assay for human CYP19A1 (AID 2283098; active means hit-call score of the fitted dose curve at least 0.9, where 1 is the maximum;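 on AC50: potency for inhibitors seen as loss of fluorescent enzyme signal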)
Method in brief: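 Recombinant enzyme in a cell-free format, read 0.5 h after dosing by fluorescence from a fluorogenic substrate. Loss of signal was fitted against acetonitrile as baseline. Primary screen in duplicate at 10 uM, actives then tested in concentration series.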

Measured: AC50

E-selectin (Homo sapiens), sequence (P16581 whole entry, looked up): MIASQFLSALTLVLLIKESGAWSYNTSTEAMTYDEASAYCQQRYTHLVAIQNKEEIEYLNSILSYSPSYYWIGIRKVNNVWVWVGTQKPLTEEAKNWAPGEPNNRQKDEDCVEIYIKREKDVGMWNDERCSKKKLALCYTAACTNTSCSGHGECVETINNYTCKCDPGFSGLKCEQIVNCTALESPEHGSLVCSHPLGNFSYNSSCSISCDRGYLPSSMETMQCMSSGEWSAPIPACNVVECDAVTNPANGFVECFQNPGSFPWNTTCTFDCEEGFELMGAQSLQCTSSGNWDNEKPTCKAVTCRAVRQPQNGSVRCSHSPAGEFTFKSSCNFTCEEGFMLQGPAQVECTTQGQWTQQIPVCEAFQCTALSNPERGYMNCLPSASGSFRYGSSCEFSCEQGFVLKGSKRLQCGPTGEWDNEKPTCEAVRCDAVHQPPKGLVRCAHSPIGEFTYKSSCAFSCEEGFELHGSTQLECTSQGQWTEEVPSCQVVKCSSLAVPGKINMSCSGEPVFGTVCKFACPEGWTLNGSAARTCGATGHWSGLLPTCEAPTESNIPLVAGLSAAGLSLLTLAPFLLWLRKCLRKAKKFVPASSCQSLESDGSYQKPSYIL
Tumor necrosis factor (Homo sapiens), sequence (P01375 whole entry, looked up): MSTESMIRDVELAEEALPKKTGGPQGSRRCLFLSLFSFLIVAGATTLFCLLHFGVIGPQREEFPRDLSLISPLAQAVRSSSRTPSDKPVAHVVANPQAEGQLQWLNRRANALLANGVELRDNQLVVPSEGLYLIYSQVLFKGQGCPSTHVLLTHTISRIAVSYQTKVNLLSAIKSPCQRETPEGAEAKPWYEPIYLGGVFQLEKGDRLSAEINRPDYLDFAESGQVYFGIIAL
Cytochrome P450 3A4 (Homo sapiens), sequence (P08684 whole entry, looked up): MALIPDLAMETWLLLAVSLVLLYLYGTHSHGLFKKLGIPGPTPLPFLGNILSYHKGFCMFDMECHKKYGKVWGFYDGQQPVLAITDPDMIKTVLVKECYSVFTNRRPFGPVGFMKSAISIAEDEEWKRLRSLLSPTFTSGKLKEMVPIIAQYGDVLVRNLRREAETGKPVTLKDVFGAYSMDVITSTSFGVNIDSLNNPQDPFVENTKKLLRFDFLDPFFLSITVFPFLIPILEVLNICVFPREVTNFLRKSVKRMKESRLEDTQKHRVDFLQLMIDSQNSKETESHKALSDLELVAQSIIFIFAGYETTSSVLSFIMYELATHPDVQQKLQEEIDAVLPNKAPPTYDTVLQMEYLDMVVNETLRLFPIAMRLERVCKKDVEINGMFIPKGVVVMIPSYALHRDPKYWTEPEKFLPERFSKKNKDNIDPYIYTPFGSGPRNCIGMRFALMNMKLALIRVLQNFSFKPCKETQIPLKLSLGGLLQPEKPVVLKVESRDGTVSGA
human CYP19A1, CYP19A1 (gene 1588), sequence (P11511 whole entry, looked up): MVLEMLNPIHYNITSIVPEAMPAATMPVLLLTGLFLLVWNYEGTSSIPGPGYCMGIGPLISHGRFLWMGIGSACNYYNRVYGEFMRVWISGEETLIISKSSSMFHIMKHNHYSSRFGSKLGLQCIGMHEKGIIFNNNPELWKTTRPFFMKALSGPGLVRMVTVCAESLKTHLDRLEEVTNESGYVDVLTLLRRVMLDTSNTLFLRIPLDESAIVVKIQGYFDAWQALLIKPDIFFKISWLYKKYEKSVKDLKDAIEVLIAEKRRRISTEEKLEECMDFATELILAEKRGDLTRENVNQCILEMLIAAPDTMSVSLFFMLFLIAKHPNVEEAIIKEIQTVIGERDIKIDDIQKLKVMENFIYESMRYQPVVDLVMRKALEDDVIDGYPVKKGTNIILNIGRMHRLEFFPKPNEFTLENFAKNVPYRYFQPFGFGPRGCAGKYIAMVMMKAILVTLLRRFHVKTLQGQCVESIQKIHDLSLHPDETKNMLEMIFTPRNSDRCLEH

O=C1OC2(c3cc(Br)c(O)c(Br)c3Oc3c2cc(Br)c(O)c3Br)c2c(Cl)c(Cl)c(Cl)c(Cl)c21
inactive: [3] | [8] | [11]
active: [1] 5.42 µM | [2] 8.77 µM | CD38, CD38 (gene 952) 5.04 µM | CD40, CD40 (gene 958) 6.57 µM | CD69, CD69 (gene 969) 6.39 µM | [4] 5.24 µM | [5] 6.53 µM | [6] 23.1 µM | [7] 23.5 µM | [9] 21.3 µM | [10] 18.2 µM | [12] 0.196 µM

CC1(C)[C@H]2CC[C@]1(C)[C@H](O)C2
inactive: [11]

CN(C)CCCN
inactive: [13]

OC1OC[C@@H](O)[C@H](O)[C@H]1O (stereo partly specified)
not listed: [11] | [12] | [13]
inactive: all other assays above

Nc1cc([N+](=O)[O-])ccc1O
not listed: [11] | [12] | [13]
inactive: all other assays above

CCCCCCCCC=O
not listed: [11] | [12] | [13]
inactive: all other assays above

CCCCCCCCCCCCCCCCCC(=O)OCC(CC)CCCC (stereo unspecified)
not listed: [11] | [12] | [13]
inactive: all other assays above

CNC[C@H](O)c1cccc(O)c1
not listed: [11] | [12] | [13]
inactive: all other assays above

Cc1ccc(C(C)C)cc1O
active: [13] 3.83 µM

c1ccc2c(c1)c1cccc3ccc4cccc2c4c31
active: [2] 0.369 µM
not listed: [11] | [12] | [13]
inactive: all other assays above
